# Records with an inconclusive call do not appear. A call without a number means that no potency is given here. Calls of active or inactive are those of the source. Calls come from the whole dose curve; as a rule, active = well fitted curve in the direction sought with a large enough effect; inconclusive = small, poorly fitted or top-dose-only effect, or another doubt; inactive = no such curve, though single readings can be large; an effect the other way counts as inactive or inconclusive.
# How the values were obtained:
# [1] = qHTS Assay for Identification of Small Molecule Agonists for Thrombopoietin (TPO) Signaling Pathway (AID 917)
# Procedure, shortened: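 Stimulation at the TPO EC50 (26 pM final) was used to detect activators. Ba/F3 mouse cells bearing human TPO receptor and a luciferase reporter under the Glycoprotein IIb promoter were exposed to compounds for 24 hrs at 37 C.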
# [2] = S16 Schwann cell viability assay (CellTiter-Glo assay) (AID 624031);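 note: cellular ATP luminescence as a viability measure; nearly all actives have a fitted effect of over 70% in size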
# Procedure, shortened: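 Native S16 Schwann cells (rat), serum-containing medium, overnight attachment then 24 h drug exposure at 37 °C/5% CO2. CellTiter-Glo ATP signal; normalized to cell-free and vehicle wells.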
# 7G8 = assay: qHTS profiling for inhibitors of Plasmodium falciparum proliferation (AID 504749); note: nearly all actives have a fitted effect of over 60% in size; note: potency is the fitted concentration of half-maximal effect; details: P. falciparum in erythrocytes, SYBR Green DNA, 72 h; series mostly up to 12.8 µM
# Procedure, shortened: (§1)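 SYBR Green fluorescence of parasite DNA, read after lysis and overnight dark incubation, measured growth over 72 h in erythrocyte culture at 0.3% parasitemia and 2.5% hematocrit. Data normalised to DMSO and 0.29 uM artemisinin, with plate-drift correction.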
# ATS189 = assay: as above; details: P. falciparum in erythrocytes, SYBR Green DNA, 72 h; series mostly up to 12.8 µM
# Procedure, shortened: as §1
# ATS95 = assay: as above; details: P. falciparum in erythrocytes, SYBR Green DNA, 72 h; series mostly up to 12.8 µM
# Procedure, shortened: as §1
# C2A = assay: as above; details: P. falciparum in erythrocytes, SYBR Green DNA, 72 h; series mostly up to 12.8 µM
# Procedure, shortened: as §1
# CP185 = assay: as above; details: P. falciparum in erythrocytes, SYBR Green DNA, 72 h; series mostly up to 12.8 µM
# Procedure, shortened: as §1
# CP211 = assay: as above; details: P. falciparum in erythrocytes, SYBR Green DNA, 72 h; series mostly up to 12.8 µM
# Procedure, shortened: as §1
# CP215 = assay: as above; details: P. falciparum in erythrocytes, SYBR Green DNA, 72 h; series mostly up to 28.7 µM
# Procedure, shortened: as §1
# CP217 = assay: as above; details: P. falciparum in erythrocytes, SYBR Green DNA, 72 h; series mostly up to 12.8 µM
# Procedure, shortened: as §1
# CP237 = assay: as above; details: P. falciparum in erythrocytes, SYBR Green DNA, 72 h; series mostly up to 12.8 µM
# Procedure, shortened: as §1
# CP252 = assay: as above; details: P. falciparum in erythrocytes, SYBR Green DNA, 72 h; series mostly up to 12.8 µM
# Procedure, shortened: as §1
# CP305 = assay: as above; details: P. falciparum in erythrocytes, SYBR Green DNA, 72 h; series mostly up to 12.8 µM
# Procedure, shortened: as §1
# CP335 = assay: as above; details: P. falciparum in erythrocytes, SYBR Green DNA, 72 h; series mostly up to 12.8 µM
# Procedure, shortened: as §1
# DIV30 = assay: as above; details: P. falciparum in erythrocytes, SYBR Green DNA, 72 h; series mostly up to 12.8 µM
# Procedure, shortened: as §1
# ECU = assay: as above; details: P. falciparum in erythrocytes, SYBR Green DNA, 72 h; series mostly up to 12.8 µM
# Procedure, shortened: as §1
# HB3 = assay: as above; details: P. falciparum in erythrocytes, SYBR Green DNA, 72 h; series mostly up to 12.8 µM
# Procedure, shortened: as §1
# P93_24 = assay: as above; details: P. falciparum in erythrocytes, SYBR Green DNA, 72 h; series mostly up to 12.8 µM
# Procedure, shortened: as §1
# TAB113 = assay: as above; details: P. falciparum in erythrocytes, SYBR Green DNA, 72 h; series mostly up to 12.8 µM
# Procedure, shortened: as §1
# [3] = target: Cytochrome P450 3A4 (Homo sapiens) (UniProt P08684); assay: qHTS Assay for Activators of Cytochrome P450 3A4 (AID 885); note: nearly all actives have a fitted effect of over 65% in size
# Procedure, shortened: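 Luminescent readout of luciferin formed from 25 uM Luciferin-PPXE (KM level) by 20 nM CYP3A4 in 200 mM KPO4, with 60 min NADPH-driven reaction at room temperature after 10 min compound exposure. Ketoconazole (57 uM) defined 100% inhibition.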
# Cytochrome P450 3A4 (Homo sapiens), sequence (P08684 whole entry, looked up): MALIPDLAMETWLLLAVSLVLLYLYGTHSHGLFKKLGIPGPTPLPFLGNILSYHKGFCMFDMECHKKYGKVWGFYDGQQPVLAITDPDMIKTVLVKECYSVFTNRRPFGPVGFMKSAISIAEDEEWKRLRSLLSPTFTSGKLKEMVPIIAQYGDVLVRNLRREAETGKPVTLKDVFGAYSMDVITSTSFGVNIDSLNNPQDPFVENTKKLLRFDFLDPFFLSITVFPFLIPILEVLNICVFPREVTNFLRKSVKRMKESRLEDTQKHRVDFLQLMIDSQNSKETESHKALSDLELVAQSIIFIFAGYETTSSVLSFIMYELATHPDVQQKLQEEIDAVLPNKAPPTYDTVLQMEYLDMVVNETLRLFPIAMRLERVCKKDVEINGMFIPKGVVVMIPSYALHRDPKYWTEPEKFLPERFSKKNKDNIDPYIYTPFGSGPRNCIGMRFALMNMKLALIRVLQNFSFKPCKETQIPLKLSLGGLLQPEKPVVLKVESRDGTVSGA
Compound,outcome [1],Potency [2],Potency (7G8),Potency (ATS189),Potency (ATS95),Potency (C2A),Potency (CP185),Potency (CP211),Potency (CP215),Potency (CP217),Potency (CP237),Potency (CP252),Potency (CP305),Potency (CP335),Potency (DIV30),Potency (ECU),Potency (HB3),Potency (P93_24),Potency (TAB113),Potency [3]
C[C@@H]1COc2c(N3CCN(C)CC3)c(F)cc3c(=O)c(C(=O)O)cn1c23,inactive,inactive,inactive,inactive,inactive,inactive,inactive,inactive,inactive,inactive,inactive,inactive,inactive,inactive,inactive,inactive,inactive,inactive,inactive,
CCCN[C@@H](C)C(=O)Nc1c(C)csc1C(=O)OC,,inactive,inactive,inactive,inactive,inactive,inactive,inactive,inactive,inactive,inactive,inactive,inactive,inactive,inactive,inactive,inactive,inactive,inactive,inactive
C[C@@H](C(=O)O)c1ccc(C(=O)c2cccs2)cc1,,,inactive,inactive,inactive,inactive,inactive,inactive,inactive,inactive,inactive,inactive,inactive,inactive,inactive,inactive,inactive,inactive,inactive,
CN(C)CC[C@@H](c1ccccc1)c1ccccn1,inactive,,,,,,,,,,,,,,,,,,,
CC(=O)N(CC(O)CN(C(C)=O)c1c(I)c(C(=O)NC[C@@H](O)CO)c(I)c(C(=O)NC[C@@H](O)CO)c1I)c1c(I)c(C(=O)NC[C@@H](O)CO)c(I)c(C(=O)NC[C@@H](O)CO)c1I,,inactive,inactive,inactive,inactive,inactive,inactive,inactive,inactive,inactive,inactive,inactive,inactive,inactive,inactive,inactive,inactive,inactive,inactive,
O=c1[nH]c(=O)n([C@@H]2C[C@H](O)[C@H](CO)O2)cc1I,,inactive,inactive,inactive,inactive,inactive,inactive,inactive,inactive,inactive,inactive,inactive,inactive,inactive,inactive,inactive,inactive,inactive,inactive,
CN(C)[C@H]1C(=O)C(C(=O)NCN2CCCC2)=C(O)[C@]2(O)C(=O)C3=C(O)c4c(O)cccc4[C@@](C)(O)[C@H]3C[C@@H]12,,inactive,inactive,inactive,inactive,inactive,inactive,inactive,inactive,inactive,inactive,inactive,inactive,inactive,inactive,inactive,inactive,inactive,inactive,
CCN(CC)CC#CCOC(=O)[C@@](O)(c1ccccc1)C1CCCCC1,,inactive,8.91 µM (active),,,,,,inactive,,,inactive,,,,12.6 µM (active),inactive,,inactive,inactive
NC(N)=NC[C@@H]1COC2(CCCCC2)O1,,inactive,inactive,inactive,inactive,inactive,inactive,inactive,inactive,inactive,inactive,inactive,inactive,inactive,inactive,inactive,inactive,inactive,inactive,
CC(C)(O/N=C(\C(=O)N[C@@H]1C(=O)N2C(C(=O)[O-])=C(C[n+]3ccccc3)CS[C@@H]12)c1csc(N)n1)C(=O)O,,inactive,inactive,inactive,inactive,inactive,inactive,inactive,inactive,inactive,inactive,inactive,inactive,inactive,inactive,inactive,inactive,inactive,inactive,
COc1cc(=O)n(C)c2c(OC[C@@H](O)C(C)(C)O)cccc12,inactive,,,,,,,,,,,,,,,,,,,inactive
CN(C)CCO[C@](C)(c1ccccc1)c1ccccn1,inactive,,,,,,,,,,,,,,,,,,,

# — PubChem BioAssay (NCATS)
